The record followed here is PubChem BioAssay (NCI).

About 79,000 compounds went through this panel and 15% of them were active in at least one assay; those are over-represented in the sample as a whole. Calls of active or inactive are those of the source. Rule as the data show it: active = growth inhibition above about 70%; inactive = the rest. Where a SMILES comes first, the peptide text is derived from it. Bridges are numbered along the chain shown (N, C = ends).

The nature of the first assay: NCI Yeast Anticancer Drug Screen. Data for the rad50 strain (AID 155).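 Also: 0% = growth of vehicle-only cultures of the same strain.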 To be noted: S. cerevisiae rad50 strain growth inhibition; at 50.0 µM; stronger effect = higher value. The method in brief:
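Vehicle-treated cultures provide the reference for the growth inhibition reported for compound-exposed, repair-deficient yeast.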
For `O=c1c2ccccc2[nH]c2ccc(O)cc12`, the growth inhibition is 1.45% (inactive).
In the case of `CCOC(=O)c1nc(SC)sc1NC(=O)c1ccc(OC)cc1`, the growth inhibition is 12.8% (inactive).
Take `CCOC(=O)Nc1cc2c(c(N)n1)N=C(CN(C)c1ccccc1)CN2`: the growth inhibition is 22.9% (inactive).
The same measure, in the same setting: the result for `COc1ccc2c(c1)C(O)C(NCc1ccccc1)C2` (centres undefined) reads -13.6% (inactive); that for `NC(=S)N/N=C/C=C/c1ccco1`, 8.9% (inactive).
On to `COC(=O)c1ncn(C(C(=O)OC)C(=O)OC)c1O`, for which the growth inhibition is -5.6% (inactive).
For `CCOC(=O)C1C2CC3C(CC21C)C3(C)C` (centres undefined), the growth inhibition was -6.1% (inactive).
In the case of `CCOC(=O)c1cc2ccccc2oc1=O`, the growth inhibition is -15.2% (inactive).
The same measure, in the same setting: the result for `Nc1ncnc2c1ncn2C1CCC(COS(N)(=O)=O)C1` (centres undefined) reads 4.3% (inactive); that for `COc1ccccc1-n1c(NN)nc2ccc(Br)cc2c1=O`, 55.6% (inactive); that for `CC(=O)OCC1OC(Sc2ccc([N+](=O)[O-])cc2)C(OC(C)=O)C(OC(C)=O)C1OC(C)=O` (centres undefined), 12.3% (inactive).
With `CCCCCC(O)(CCCC)CCCCC`, the growth inhibition was -10.7% (inactive).
The same measure, in the same setting: the result for `C(=N\c1nccs1)/c1ccc(/C=N/c2nccs2)cc1` reads -5.2% (inactive); that for `C=CCCCCCCCCC(=O)N/N=C/c1ccc(NC(C)=O)cc1`, 10.2% (inactive); that for `Cc1ccc(-c2nc3ccccc3cc2N)cc1`, 5.85% (inactive).
As to `CCOC(=O)CC(CC(=O)OCC)(C(=O)OCC)C(=O)OCC`, the growth inhibition was -2.2% (inactive).
As to `CCOC(=O)c1c[nH]c(C(=O)OCC)c1C`, the growth inhibition was 14.4% (inactive).
Still for that read-out and setting: the result for `CCOC(=O)C1CSSCC(N)C(=O)N1` (stereo not drawn) (H-Cys-Cys-OEt; disulfide 1-2; configuration not given here) reads 5.65% (inactive).
The same measure, in the same setting: for `Cn1nc(-c2ccccc2)c(C(=O)/C=C/c2ccc(F)cc2)c(N2CCCCC2)c1=O` the value was 2.55% (inactive).
Consider `O=c1[nH]c2cc3[nH]c4ncccc4c(=O)c3cc2[nH]1`, for which the growth inhibition was -3.7% (inactive).
Turning to `Nc1c(Br)c(Cl)c(Br)c2c1-c1ccc(Cl)cc1C2`, the growth inhibition was -13.1% (inactive).
With `CCOC(=O)N1CCc2cc(OC)c(OC)c3c2c1cc1cc(OC)c(OC)cc13`, the growth inhibition was -9.2% (inactive).

A further assay is described as follows: NCI Yeast Anticancer Drug Screen. Data for the mec2-1 strain (AID 157). Particulars: S. cerevisiae mec2-1 strain, at 50.0 µM, stronger effect = higher value. The method in brief: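 Using mec2-1 yeast: add compound, measure growth, express inhibition versus vehicle-treated cultures.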
As to `Cc1cc([NH-])c([NH-])cc1C.[Cl][Pt+2][Cl]`, the growth inhibition was -6.4% (inactive).
Consider `NC(=O)CCCC(C(N)=O)(c1ccccc1)c1ccccc1`, for which the growth inhibition is 13.3% (inactive).
As for `CCCCOC(=O)c1ccc(NC(=O)Nc2ccc(SC)cc2)cc1`, the growth inhibition is 1.8% (inactive).
With `O=C(NN1C(=O)CSC1c1ccccc1F)c1ccncc1` (centres undefined), the growth inhibition was 6.25% (inactive).
Still for that read-out and setting: the result for `Nc1nc2ncc(=O)[nH]c2c(=O)[nH]1` reads -4.2% (inactive); that for `CC(=O)NC(C(=O)O)C(C)(C)S` (centres undefined), -48.9% (inactive); that for `CCc1ccccc1NC(C)=O`, -16.4% (inactive).
For `CC(O)CNCC(C)(C)N` (centres undefined), the growth inhibition is -4.65% (inactive).
`COc1ccc(Nc2nc(NS(=O)(=O)c3cc(C)c(Cl)cc3S)n[nH]2)cc1`: the growth inhibition is 27.9% (inactive).
For `O=C(Nc1cccc(Cl)c1Cl)c1cc(/C=C/c2ccc([N+](=O)[O-])cc2)on1`, the growth inhibition was 1.15% (inactive).
On the same count and under the same terms, the result for `COC(=O)c1cc(NS(=O)(=O)c2ccc(N)cc2)cc(C(=O)OC)c1` reads -24.2% (inactive); that for `CC(=O)N1C(=O)C(=O)c2cc(Cl)ccc21`, -6.9% (inactive).
With `Cc1cc2ccc(OC(=O)c3ccc(N=C(N)N)cc3)cc2oc1=O`, the growth inhibition was 4.3% (inactive).
On the same count and under the same terms, for `Nc1ncnc2c1ncn2-c1ccccc1Cl` the value was 8.35% (inactive).
For the molecule `Cc1nc2c(N3CCCCC3)ncnc2o1`, the growth inhibition was -0.85% (inactive).
Consider `CCCC(C)OC(=O)CC(c1ccccc1)N1CCCCC1` (centres undefined), for which the growth inhibition was -10.1% (inactive).
Take `CC(=O)c1cc([N+](=O)[O-])c(O)c([N+](=O)[O-])c1O`: the growth inhibition was -2.2% (inactive).
Same read-out and setting: the result for `Brc1nc(-[n+]2ccccc2)[n-]c1Br` reads 3.75% (inactive); that for `O=c1c2ccccc2[nH]c2ccc(O)cc12`, -7.95% (inactive).
As to `CCOC(=O)c1nc(SC)sc1NC(=O)c1ccc(OC)cc1`, the growth inhibition was -7.3% (inactive).
With `CCOC(=O)Nc1cc2c(c(N)n1)N=C(CN(C)c1ccccc1)CN2`, the growth inhibition was 6.15% (inactive).
As to `COc1ccc2c(c1)C(O)C(NCc1ccccc1)C2` (centres undefined), the growth inhibition is -7.75% (inactive).
For the molecule `NC(=S)N/N=C/C=C/c1ccco1`, the growth inhibition was 0.25% (inactive).
The same measure, in the same setting: the result for `COC(=O)c1ncn(C(C(=O)OC)C(=O)OC)c1O` reads -6.75% (inactive); that for `CCOC(=O)C1C2CC3C(CC21C)C3(C)C` (centres undefined), -6.65% (inactive).
As to `CCOC(=O)c1cc2ccccc2oc1=O`, the growth inhibition was 0.3% (inactive).
On the same count and under the same terms, for `Nc1ncnc2c1ncn2C1CCC(COS(N)(=O)=O)C1` (centres undefined) the value was 3.65% (inactive).
